Data reported in PubChem BioAssay.
Active and inactive are the calls of the source. Unless noted, the rule behind the calls is not given here.

Legend:
[1] = system: XIP peptide (Xip251-270) binding; experiment: small-molecule binders of XIP peptide, primary screen, biochemical, small-molecule microarray, fluorescence 635/667 nm, 0.1 µg/mL protein (AID 1182); settings: fluorescent protein binding, 635 nm, higher = more signal, called active from +8 up or from −8 down
XIP peptide (Xip251-270) = experiment: small-molecule binders of XIP peptide, primary screen, biochemical, small-molecule microarray, fluorescence 635/667 nm, 0.5 µg/mL protein (AID 1183); settings: small-molecule microarray binding, fluorescence 635 nm; higher = more signal
[2] = Plasmodium falciparum growth inhibition, primary screen, strain 3D7, DAPI fluorescence, 100 nL (AID 1184);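 note: parasites grown inside human red blood cells in medium with human serum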; settings: P. falciparum 3D7 growth, 3 d, higher = more signal
[3] = target: Homeobox protein Hox-A13 (Mus musculus) (UniProt Q62424); experiment: inhibitors of HoxA13-DNA binding, primary screen, biochemical, fluorescence polarization, labeled oligonucleotide (AID 1185); settings: 15 min, higher = more signal, called active from +8 up or from −8 down
[4] = inhibitors of hydroxyurea-induced Chk1 phosphorylation, primary screen, imaging, HeLa, phospho-Chk1 antibody, percent positive cells (AID 1186); settings: hydroxyurea-induced phospho-Chk1 immunofluorescence imaging, higher = more signal
[5] = inhibitors of hydroxyurea-induced Chk1 phosphorylation, primary screen, imaging, HeLa, phospho-Chk1 nuclear intensity (AID 1187); settings: hydroxyurea-induced phospho-Chk1 immunofluorescence imaging, higher = more signal

Chain of Homeobox protein Hox-A13 (Mus musculus) (Q62424 whole entry, looked up): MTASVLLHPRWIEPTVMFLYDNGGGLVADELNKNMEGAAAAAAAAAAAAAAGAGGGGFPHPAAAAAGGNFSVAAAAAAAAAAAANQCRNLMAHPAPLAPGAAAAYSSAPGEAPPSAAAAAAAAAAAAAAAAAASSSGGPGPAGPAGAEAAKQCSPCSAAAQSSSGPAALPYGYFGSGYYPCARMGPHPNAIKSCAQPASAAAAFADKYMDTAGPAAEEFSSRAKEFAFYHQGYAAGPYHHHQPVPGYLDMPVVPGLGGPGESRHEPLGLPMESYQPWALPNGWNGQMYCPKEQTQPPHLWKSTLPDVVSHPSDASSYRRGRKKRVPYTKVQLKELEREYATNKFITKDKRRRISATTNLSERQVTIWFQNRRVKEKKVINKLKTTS

Row | SMILES | composite z-score [1] | composite z-score (XIP peptide (Xip251-270)) | z-score [2] | z-score [3] | z-score [4] | z-score [5]
1 | O=C(Nc1cc(Br)ccc1C(=O)NCc1cccc(O)c1)c1ccccc1 | 2.11 (inactive) | 0.597 | -0.64 | -0.429 (inactive) | 0.0071 (inactive) | -0.27 (inactive)
2 | O=C1O[C@H](c2ccccc2)[C@H](c2ccccc2)N2[C@H]1[C@@H](C(=O)N1CCCCCCC1)[C@]1(C(=O)Nc3ccc(C#CCCO)cc31)[C@H]2c1ccc(OCCO)cc1 | 5.42 (inactive) | 0.963 | -1.98 | -8.67 (active) | -0.141 (inactive) | -0.203 (inactive)
3 | O=C(NCc1ccccc1)[C@]1(Cc2ccccc2)N=C(c2ccc(OCCCO)cc2)O[C@@H]1c1ccccc1 | 0.0268 (inactive) | 0.117 | -2.18 | -2.75 (inactive) | -0.875 (inactive) | -1.17 (inactive)
4 | Cc1ccc(S[C@]2(C(=O)NCc3ccccc3)CC(=O)N(C3Cc4ccccc4C3)[C@@H]2c2ccc(CO)cc2I)cc1 | 1.77 (inactive) | 0.23 | 0.237 | -1.78 (inactive) | -0.424 (inactive) | -0.164 (inactive)
5 | C=CCC(OC(C)=O)[C@@H]1[C@@H](N(Cc2ccc(-c3ccccc3)cc2)C(=O)Cc2ccc(OC)cc2)c2cc(OCCCO)ccc2N1C(=O)c1ccc(-c2ccccc2)cc1 (some centres undefined) | -0.0622 (inactive) | -0.698 | -2.91 | -1.52 (inactive) | -0.244 (inactive) | 0.158 (inactive)
6 | COCCOC(=O)N1C(=O)[C@@]2(c3cc(C#CC4(O)CCCCCC4)ccc31)[C@H](C(=O)N1CCN(c3ncccn3)CC1)[C@H]1C(=O)O[C@H](c3ccccc3)[C@H](c3ccccc3)N1[C@@H]2c1ccc(O)cc1 | 0.119 (inactive) | 0.723 | -0.849 | -0.575 (inactive) | 0.133 (inactive) | 0.559 (inactive)
7 | COc1ccc(CCNC(=O)[C@@H]2c3ccccc3C(=O)N(Cc3ccccc3C(F)(F)F)[C@H]2c2ccc(CO)cc2)cc1 | -0.251 (inactive) | 0.766 | -0.756 | -3.85 (inactive) | 0.239 (inactive) | 0.61 (inactive)
8 | CN1C(=O)C2C=CC(C(O)C3CCCCC3)N(N(c3ccccc3)c3ccccc3)C2C1=O (centres undefined) | -0.119 (inactive) | 0.63 | 0.721 | -4.01 (inactive) | 0.74 (inactive) | -0.024 (inactive)
9 | COCCOC(=O)N1C(=O)[C@@]2(c3cc(C#CC4(O)CCCCCC4)ccc31)[C@H](C(=O)N1CCc3cc(OC)c(OC)cc3C1)[C@H]1C(=O)O[C@H](c3ccccc3)[C@H](c3ccccc3)N1[C@@H]2c1ccccc1OCCO | -0.0915 (inactive) | 0.771 | -1.99 | 0.772 (inactive) | 0.286 (inactive) | 1.13 (inactive)
10 | CC(C)NC(=O)[C@@H]1c2ccccc2C(=O)N(Cc2cc(C(F)(F)F)cc(C(F)(F)F)c2)[C@H]1c1ccc(CO)cc1 | 1.14 (inactive) | 0.55 | -0.337 | -3.9 (inactive) | 0.349 (inactive) | 0.622 (inactive)
11 | CC(=O)NCCCC[C@@H]1NC(=O)[C@@H]2C[C@H](C(=O)NCCCC[N+](C)(C)C)[C@H](c3cccc(OCCO)c3)N2C1=O | 0.383 (inactive) | 0.446 | -0.102 | -2.25 (inactive) | -0.349 (inactive) | -0.317 (inactive)
12 | CCCCC(=C=CC[C@H](O)c1ccccc1OCCO)C[C@H](O)c1ccccn1 | 0.418 (inactive) | 0.318 | -0.966 | -3.35 (inactive) | 0.305 (inactive) | 0.113 (inactive)
13 | COCCOC(=O)N1C(=O)[C@@]2(c3ccccc31)[C@H](c1ccc(OCCO)cc1)N1[C@H](c3ccccc3)[C@H](c3ccccc3)OC(=O)[C@H]1[C@@H]2C(=O)NC[C@H](O)c1ccccc1 | 0.103 (inactive) | 0.808 | -1.64 | -4.23 (inactive) | 0.228 (inactive) | 0.726 (inactive)
14 | COC(=O)[C@@]1(Cc2ccccc2)[C@H]2c3cc(C(=O)N4CCCC4)n(CCO)c3C[C@H]2CN1C(=O)c1ccccc1 | 1.06 (inactive) | 0.824 | -1.29 | -0.89 (inactive) | -0.536 (inactive) | -0.0989 (inactive)
15 | COCCOC(=O)N1C(=O)[C@@]2(c3cc(C#Cc4ccc(OC)cc4)ccc31)[C@H](C(=O)N1CCc3cc(OC)c(OC)cc3C1)[C@H]1C(=O)O[C@H](c3ccccc3)[C@H](c3ccccc3)N1[C@@H]2c1ccc(O)cc1 | 1.64 (inactive) | 0.759 | -1.65 | -0.63 (inactive) | -0.241 (inactive) | -0.261 (inactive)
16 | CO[C@H]1O[C@H](CO)[C@@H](OC(=O)c2ccc(Br)cc2)[C@@H]2OC(=O)[C@H](Cc3cccc(Br)c3)C/C=C/C[C@@H](Cc3cccc(Br)c3)C(=O)O[C@@H]12 | 1.69 (inactive) | 0.675 | -0.706 | -2.82 (inactive) | 0.373 (inactive) | 0.574 (inactive)
17 | C=C(COC)C(=O)CC[C@H](OC(=O)c1ccccc1-c1ccccc1C(=O)O)c1ccc(CO)o1 | 1.28 (inactive) | 0.393 | 0.399 | -6.22 (inactive) | 0.44 (inactive) | -0.37 (inactive)

Row | SMILES | composite z-score [1] | composite z-score (XIP peptide (Xip251-270)) | z-score [2] | z-score [3] | z-score [4] | z-score [5]
18 | O=C(C=C(CC(O)c1cccc(Cl)c1)OCCF)OCCF (centres undefined) | 0.0562 (inactive) | -1.21 | 0.186 | -1.34 (inactive) | -0.608 (inactive) | -0.48 (inactive)
19 | O=C1C[C@@](C(=O)NCc2ccccc2)(c2ccc([N+](=O)[O-])cc2)[C@@H](c2ccc(CO)cc2I)N1C1CCCCC1 | 0.193 (inactive) | 0.676 | -1.45 | -3.45 (inactive) | 0.173 (inactive) | 0.408 (inactive)
20 | COc1ccc(C#Cc2ccc3c(c2)[C@]2(C(=O)N3)[C@H](C(=O)O)[C@H]3C(=O)O[C@H](c4ccccc4)[C@H](c4ccccc4)N3[C@@H]2c2ccc(OCCO)cc2)cc1 | 2.6 (inactive) | 0.701 | -1.78 | -5.22 (inactive) | 0.573 (inactive) | 0.862 (inactive)
21 | C=CC[C@@]1(C(=O)NCC(O)CO)N=C(c2ccc(OCCCO)cc2)O[C@@H]1c1ccccc1 (some centres undefined) | 2.6 (inactive) | 0.691 | -0.869 | -4.25 (inactive) | -0.379 (inactive) | -0.244 (inactive)
22 | COCCCNC(=O)[C@]1(CCS(=O)(=O)c2ccccc2)N=C(c2ccc(OCCCO)cc2)O[C@@H]1c1ccccc1 | 1.47 (inactive) | 0.919 | -2.13 | -4.72 (inactive) | -0.369 (inactive) | -0.42 (inactive)
23 | O=C1NC(=O)C2C1C=CC(C(O)c1ccc3c(c1)OCO3)N2Nc1ccc(Cl)cc1Cl (centres undefined) | 2.16 (inactive) | 0.726 | 0.576 | -5.9 (inactive) | 0.629 (inactive) | 0.417 (inactive)
24 | COc1ccc(C(=O)Nc2ccc(CN3C(=O)[C@@]4(O[C@@H](CC(=O)N5Cc6ccccc6C[C@H]5CO)[C@H]([Si](C)(C)c5ccc(OC)cc5)[C@H]4C)c4ccccc43)cc2)cc1 | 1.38 (inactive) | 0.701 | -1.23 | -2.48 (inactive) | 0.175 (inactive) | 0.514 (inactive)
25 | CN1C(=O)C2C=CC(C(O)c3cccc4ccccc34)N(NC(=O)OC(C)(C)C)C2C1=O (centres undefined) | 0.704 (inactive) | 0.586 | 0.99 | -3.88 (inactive) | 0.326 (inactive) | -0.397 (inactive)
26 | CO[C@H]1O[C@H](CO)[C@@H](OC(=O)Nc2cccc(F)c2)[C@H](OC(=O)Nc2ccc3c(c2)OCO3)[C@H]1OC(=O)Nc1ccc2c(c1)OCO2 | 1.87 (inactive) | 0.813 | -1.34 | -7.92 (inactive) | -0.178 (inactive) | 0.0427 (inactive)
27 | COc1ccc([Si](C)(C)[C@@H]2[C@@H](CC(=O)N(CCO)Cc3ccccc3)O[C@]3(C(=O)N(Cc4ccc(N5CCOC5=O)cc4)c4ccccc43)[C@H]2C)cc1 | 2.73 (inactive) | 0.666 | -0.352 | -1.34 (inactive) | -0.269 (inactive) | 0.0764 (inactive)
28 | CC(C)N1CC=CC23O[C@@H]4C=CCOC(=O)[C@@H]4[C@H]2C(=O)N(CCCCCCO)[C@@H]3C1=O (some centres undefined) | -0.0725 (inactive) | -0.262 | -0.511 | -3.69 (inactive) | 0.477 (inactive) | 0.454 (inactive)
29 | C=C(COC)/C(=C/C[C@@H](OC(=O)c1ccncc1)c1cccc(OCCO)c1)c1cc(C(=O)OC)ccc1OC | 0.658 (inactive) | 0.657 | -2.38 | -4.58 (inactive) | 0.0182 (inactive) | 0.527 (inactive)
30 | O=C1O[C@H](c2ccccc2)[C@H](c2ccccc2)N2[C@H]1[C@@H](C(=O)N1CCN(c3ncccn3)CC1)[C@]1(C(=O)Nc3ccc(C#CCCO)cc31)[C@H]2c1ccccc1OCCO | 0.439 (inactive) | 0.808 | -2.19 | -1.29 (inactive) | -0.329 (inactive) | -0.529 (inactive)
31 | CCCCCCC#C[Si](O[C@H](c1ccccc1)c1cn(Cc2cccc(Cl)c2)nn1)(C(C)C)C(C)C | -0.301 (inactive) | 0.0372 | -0.464 | 1.16 (inactive) | -0.195 (inactive) | -0.272 (inactive)
32 | Cc1ccc(S[C@]2(C(=O)O)CC(=O)N(C3CCCCC3)[C@@H]2c2ccc(CO)cc2)cc1 | 1.15 (inactive) | 0.929 | 0.756 | -3.31 (inactive) | -0.643 (inactive) | -0.583 (inactive)
33 | CCC[C@@H]1C[C@@]1(CCC)[C@@H](NC(=O)c1cccs1)c1ccc(Cl)cc1 | -0.0569 (inactive) | 0.0455 | -0.76 | -1.93 (inactive) | -0.248 (inactive) | -0.143 (inactive)
34 | COCCOC(=O)N1C(=O)[C@@]2(c3ccccc31)[C@H](c1ccccc1OCCO)N1[C@H](c3ccccc3)[C@H](c3ccccc3)OC(=O)[C@H]1[C@@H]2C(=O)N1CCc2cc(OC)c(OC)cc2C1 | 0.159 (inactive) | 0.84 | -2.46 | -2.43 (inactive) | -0.453 (inactive) | -0.193 (inactive)
